SMILES strings stand for the structures. Values joined by “and” are separate entries in the source; they are usually repeats but may differ in a detail not shown here. Equal values may be shown once. Results filed as inconclusive are left out. Active and inactive are the calls of the source. Calls come from the whole dose curve; as a rule, active = well fitted cell-killing curve with a large enough effect; inconclusive = small, poorly fitted or top-dose-only effect; inactive = flat fitted curve, though single readings scatter.

Experiment [1] in a line: Cell Viability - LYMP2-023 (AID 975). Note: nearly all actives have a fitted effect of over 55% in size. The text has this:
NIH Chemical Genomics Center [NCGC]
NIH Molecular Libraries Screening Centers Network [MLSCN]
National Institutes of Environmental Health Sciences [NIEHS]
National Toxicology Program [NTP]
We have developed a 1536-well cell-based assay for quantitative high throughput screening (qHTS) against a number of cell lines to determine in vitro cytotoxicity of small molecules. This particular assay uses a human lymphoblastoid cell line (LYMP2-023) purchased from Coriell Institute for Medical Research.
NCGC Assay Protocol Summary:
The CellTiter-Glo luminescent cell viability assay (Promega) is a homogeneous method to measure the number of viable cells in culture. The end point readout of this assay is based on quantitation of intracellular ATP, an indicator of metabolic activity, using the luciferase reaction. Luciferase catalyzes the oxidation of beetle Luciferin to oxyluciferin and light in the presence of ATP. The luminescent signal is proportional to amount of ATP present.
Using the CellTiter-Glo luminescent cell viability assay, the amount of cellular ATP was measured in the lymphoblastoid cell line with complete culture medium following compound treatment for 24 hours. The assay was performed in opaque white Kalypsys 1536-well plates. In the screen, tetraoctylammonium bromide was used as positive control. Library compounds were measured for their ability to cause acute toxicity in the cell line, as reflected by a decrease in intracellular ATP levels, in a concentration-dependent manner. […] AC50 values were determined from concentration-response data modeled with the standard Hill equation.
qHTS protocol for CellTiter Glo lymphoblastoid cellular assay
[Step] [Parameter] [Value] [Description]
1. Reagent; 5 uL; 2500 lymphoblastoid cells/well
2. Time; 5 hr; 37 C incubation
4. Controls; 23 nL; Tetraoctylammonium bromide 6.4pM to 92 uM
5. Time; 24 hr; 37 C incubation
6. Reagent; 5 uL; CellTiter Glo reagent
7. Time; 30 min; Room Temperature
8. Detection; Luminescence; Viewlux plate reader
Keywords: cell viability, cytotoxicity, lymphoblastoid cell line, luminescence, NTPHTS, NTPHTS_NCGC, NIEHS, DSSTox, MLSMR, MLSCN, NIH Roadmap, qHTS, NCGC

Experiment [2] is described as follows: Cell Viability - LYMP2-025 (AID 976). The method, boiled down: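 In qHTS format, LYMP2-025 lymphoblastoid cells in complete culture medium received compound for 24 hr; ATP-based CellTiter-Glo signal gave viability, with AC50 derived by Hill equation.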
Experiment [3] in a line: Cell Viability - LYMP2-002 (AID 977).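 Note: compound exposure lasted 24 h at 37 °C.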 The method, boiled down: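 Human lymphoblastoid LYMP2-002 cells, 2500 per well, exposed to compounds for 24 h at 37 C in complete medium; viability read as intracellular ATP by CellTiter-Glo luminescence, AC50 from Hill fits.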
Experiment [4] can be described thus: Cell Viability - LYMP2-006 (AID 978). Note: nearly all actives have a fitted effect of over 60% in size. The method, boiled down: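 qHTS, 1536-well; 2500 cells/well, 5 hr 37 C; cpd 24 hr 37 C; CellTiter-Glo 30 min RT; luminescence. Tetraoctylammonium bromide pos. ctrl. AC50 via Hill eqn.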
The nature of experiment [5]: Cell Viability - LYMP2-007 (AID 979).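 Note: cells exposed to compound for 24 h before reading; nearly all actives have a fitted effect of over 60% in size.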 The method, boiled down: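 Acute toxicity is scored as a concentration-dependent fall in intracellular ATP in human lymphoblastoid cells treated 24 hr at 37 C, measured by luciferase luminescence; Hill-equation modelling yields AC50.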
Experiment [6] is described as follows: Cell Viability - LYMP2-008 (AID 980). Note: nearly all actives have a fitted effect of over 60% in size. The method, boiled down:
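Acute cytotoxicity is scored as concentration-dependent loss of cellular ATP in a human lymphoblastoid line after 24 hr treatment at 37 C. ATP is quantified by luciferase luminescence.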

The nature of experiment [7]: Cell Viability - LYMP2-010 (AID 981). Note: nearly all actives have a fitted effect of over 55% in size. The method, boiled down:
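Acute toxicity is scored as a concentration-dependent loss of cellular ATP in human lymphoblastoid cells after 24 hr compound exposure in complete medium. Tetraoctylammonium bromide is the positive control.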

Experiment [8] can be described thus: Cell Viability - LYMP2-012 (AID 982).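 Note: cellular ATP by luciferase luminescence where a drop means cytotoxicity; cells exposed to compound for one day before reading; nearly all actives have a fitted effect of over 55% in size.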
Experiment [9] can be described thus: Cell Viability - LYMP2-014 (AID 983). Note: nearly all actives have a fitted effect of over 50% in size. The method, boiled down:
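Decrease in intracellular ATP after 24 hr treatment at 37 C, measured by luciferase luminescence, indicated cytotoxicity. Concentration-response data were fitted with the standard Hill equation to give AC50.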

Experiment [10] can be described thus: Cell Viability - LYMP2-016 (AID 984). Note: nearly all actives have a fitted effect of over 55% in size. In a few lines:
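qHTS, 1536-well: 2500 LYMP2-016 cells/well, 5 hr 37 C, compound added, 24 hr 37 C, CellTiter-Glo 30 min RT, luminescence. Tetraoctylammonium bromide positive control. AC50 via Hill fit.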
Potency is the fitted concentration of half-maximal effect.

In the case of `CNC(=O)Oc1cccc2ccccc12`, the Potency result in [1], in experiment [2], in experiment [3], in experiment [4], in [5] and in [6] was “inactive” throughout. In addition, the Potency entry in experiment [7], in experiment [8], in experiment [9] and in [10] was “inactive” throughout.

As to `C[C@@H]1C[C@@H]([C@H](O)CC2CC(=O)NC(=O)C2)C(=O)[C@@H](C)C1`, the Potency in [4] was 2.51 µM (active); in [7], 1 µM (active); in experiment [8], 631 nM (active) and 794 nM (active).

As for `Oc1ccc(Cl)cc1Sc1cc(Cl)ccc1O`, the Potency in [5] is 39.8 µM (active); in experiment [7] it was 39.8 µM (active); in [8], 31.6 µM (active).

`COP(=O)(OC)OC=C(Cl)Cl`: the Potency entry in [1], in [2], in experiment [3], in [4], in experiment [5] and in [6] was “inactive” throughout. Also, the Potency entry in experiment [7], in [8], in [9] and in experiment [10] was “inactive” throughout.

Take `CCCCCCCCCCCC[N+](C)(C)CCOc1ccccc1`: the Potency in experiment [1] is 50.1 µM (active); in experiment [2], 50.1 µM (active); in experiment [3], 50.1 µM (active); in experiment [4], 20 µM (active); in experiment [5], 25.1 µM (active); in experiment [6], 25.1 µM (active). Also, the Potency in experiment [7] was 39.8 µM (active); in experiment [8] it was 39.8 µM (active); in experiment [9], 39.8 µM (active); in experiment [10] it was 31.6 µM (active).

As for `CC[n+]1c(-c2ccccc2)c2cc(N)ccc2c2ccc(N)cc21`, the Potency in [1] was 15.8 µM (active); in experiment [2], 15.8 µM (active); in experiment [3] it was 15.8 µM (active); in experiment [4] it was 10 µM (active); in [5], 12.6 µM (active); in experiment [6], 10 µM (active). Further, the Potency was 12.6 µM (active) in experiment [7], 7.94 µM (active) in experiment [8], 10 µM (active) in [9] and 15.8 µM (active) in [10].

On to `O=C(CCl)c1ccc(Cl)cc1Cl`, for which the Potency in experiment [1] was 6.31 µM (active); in experiment [2] it was 7.94 µM (active); in experiment [3] it was 7.94 µM (active); in experiment [4] it was 7.94 µM (active); in experiment [5] it was 5.01 µM (active); in experiment [6], 7.94 µM (active). For the same molecule, the Potency in experiment [7] was 2.51 µM (active); in experiment [8], 3.16 µM (active); in [9], 5.01 µM (active); in [10] it was 5.01 µM (active).

In the case of `Oc1c(Br)cc(Br)cc1Br`, the Potency entry in experiment [1], in experiment [2], in [3], in experiment [4], in [5] and in experiment [6] was “inactive” in each case. The Potency entry in experiment [7], in experiment [8], in experiment [9] and in [10] was “inactive” each time.

Consider `COC(=O)C1=C(C)NC(C)=C(C(=O)OC)C1c1ccccc1[N+](=O)[O-]`, for which the Potency in experiment [5] and in experiment [7] was 39.8 µM (active) in each case.

Consider `CN(C)C(=S)SSC(=S)N(C)C`, for which the Potency was 0.316 µM (active) in [1]; 0.251 µM (active) in [2]; 0.316 µM (active) in experiment [3]; 0.251 µM (active) in experiment [4]; 0.316 µM (active) in experiment [5]; 0.251 µM (active) in [6]. In addition, the Potency in [7] was 0.251 µM (active); in [8], 0.199 µM (active); in experiment [9] it was 0.199 µM (active); in [10], 0.316 µM (active).
